Bioassay records: PubChem BioAssay, National Center for Advancing Translational Sciences (NCATS)
Only some compounds are listed: those with a hit (about 21% of all), similar ones and a draw of the others.
Pf growth 48h: Primary qHTS for delayed death inhibitors of the malarial parasite plastid, 48 hour incubation; P. falciparum luciferase growth in erythrocytes, 48 h; hit rate 5.9% among 310,000; Potency, µM (series often up to 28.7 µM), for the others: at the highest dose activity change, negative = inhibition, hits mostly inhibitors; further: potency means the concentration at half of the fitted maximal effect; on the % scale 0 is the no-effect control and ±100 the full control effect
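Luminescence readout; reporter = integrated firefly luciferase in P. falciparum. RBC culture at 2% hematocrit, 0.1% parasitemia final, 37 C/5% CO2; decreased signal taken as growth inhibition.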
SARS PLP yeast: qHTS of Yeast-based Assay for SARS-CoV PLP; S. cerevisiae expressing SARS-CoV PLpro, growth rescue; hit rate 0.19% among 330,000; Potency, µM (top dose mostly 32.9 µM), for the others: at the highest dose activity, positive = growth rescue, actives largely listed as activators; calls by dose curve; further: potency means the concentration at half of the fitted maximal effect; 0% is about no effect; nearly all actives have a fitted effect of over 55% in size
NS1 function inh: qHTS Assay for Inhibitors of Influenza NS1 Protein Function; hit rate 0.4% among 270,000; Potency, µM (highest dose often 46.1 µM), inactives show top-dose activity, positive = more growth; calls by dose curve; further: potency means the concentration at half of the fitted maximal effect; actives are rising curves; nearly all actives have a fitted effect of over 50% in size
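S. cerevisiae expressing influenza A NS1, grown in glucose, washed, then diluted 1:100 into pH 6.0 -URA galactose medium with 23 nl compound. Growth recovery read as OD600; NS1-free strain serves as control.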
Pf growth 96h: Primary qHTS for delayed death inhibitors of the malarial parasite plastid, 96 hour incubation. hit rate 6.9% among 320,000. AID 504834, 2011. Potency, µM (highest dose often 28.7 µM), inactives show at the highest dose activity change, negative = inhibition, most hits filed as inhibitors. P. falciparum luciferase reporter growth, 96 h; further: potency means the concentration at half of the fitted maximal effect; on the % scale 0 is the no-effect control and ±100 the full control effect
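P. falciparum expressing integrated firefly luciferase, in erythrocytes at 2% hematocrit, 0.05% parasitemia, incubated with compounds 96 h at 37 C, 5% CO2. Growth inhibition read as loss of luminescence; two-generation exposure targets delayed-death apicoplast inhibitors.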
Cycloheximide cs: Cycloheximide Counterscreen for Small Molecule Inhibitors of Shiga Toxin; cell reporter, cycloheximide protein synthesis inhibition counterscreen; max response, %; hit rate 12% among 300,000; AID 2314, 2010; in the data active means max response mostly above about 13%, no sharp cut-off; inactive means mostly below about 14%; further: read at 38.3 µM for the half of the compounds with a filed dose; 0% is about no effect
Shiga toxin inh: A qHTS for Small Molecule Inhibitors of Shiga Toxin; Vero cells, Shiga toxin protein synthesis inhibition reporter; inhibition, % at 38.7 µM; hit rate 9.2% among 290,000; AID 2315, 2010; in the data active means inhibition mostly above about 28%, no sharp cut-off; inactive means mostly below about 43%; further: 0% is about no effect
Active calls of the source: *; ? = inconclusive; nt = not tested or not shown; [ ] = remark or other dose. Unless noted, the call rests on the fitted dose curve; in most records, active means well fitted inhibition curve with a large enough effect; inconclusive means small, poorly fitted or top-dose-only effect, or another doubt; inactive means no such curve, though single readings can be large or run the other way.

SMILES	Pf growth 48h	SARS PLP yeast	NS1 function inh	Pf growth 96h	Cycloheximide cs	Shiga toxin inh
CCOc1ccc(C(=O)NCC(=O)Nc2ccc3c(c2)OCO3)cc1OCC	?	1%	nt	39%	nt	nt
Cc1ccc2[nH]c(=O)c(-c3noc(CC(C)C)n3)cc2c1	9.3µM*	-1%	2%	5.2µM*	3	23
NC(=O)C1CCN(C(=O)CCc2nc3sc4c(c3c(=O)[nH]2)CCCC4)CC1	0%	-2%	nt	0%	nt	nt
Cc1ccccc1OCCOC(=O)c1c(-c2ccccc2)noc1C	12µM*	-5%	-34%	?	1	-5
Cc1ccc(CNc2ccc3c(c2)ncn3C(C)C)cc1	-14%	1%	5%	?	36*	61*
CSc1ccc(CN(C)C(=O)C(c2ccccc2)c2ccccc2)cc1	8.3µM*	-6%	4%	?	-1	-2
CCc1cc(=O)oc2cc(C)cc(OCC(=O)NCc3cccnc3)c12	-1%	1%	-8%	?	-5	-8
CN(C)S(=O)(=O)c1ccc(C(=O)Nc2ccccn2)cc1	103%	-5%	0%	281%	22*	57
COCC(COS(N)(=O)=O)C(C)C (stereo not drawn)	26%	-7%	-7%	35%	-3	-6
COc1cccc(C2=NOC(C(=O)NCc3ccco3)C2)c1 (stereo not drawn)	-6%	3%	-10%	?	23	21
CC(=O)c1c(C)[nH]c(C(=O)Nc2ccc(C)cc2Br)c1C	111%	-8%	-3%	126%	25*	66*
CC(C)(C)c1ccc(C(=O)Nc2ccc(S(=O)(=O)Nc3cnc4ccccc4n3)cc2)cc1	13µM*	0%	6%	9%	-2	4
COc1ccc(OC)c(N2Cc3cc(C)c(C)cc3C2)c1	2.9µM*	?	-18%	nt	14*	18
CCCCOc1ccc(C(=O)NCC(=O)NC2CCCCC2)cc1	-23%	-2%	nt	4%	nt	nt
CC(C)c1ccc(NC2CCCN(C(=O)CCN3CCOCC3)C2)cc1 (stereo not drawn)	-7%	-5%	1%	?	-4	-1
Cc1c(CN2CCCC(C(=O)Nc3cccc(-n4cccn4)c3)C2)cnn1C (stereo not drawn)	-25%	0%	12%	13µM*	5	5
CC(=O)Nc1ccc(S(=O)(=O)N2CCN(c3ccc([N+](=O)[O-])cc3)CC2)cc1	?	1%	-1%	-27%	-2	-2
CC(=O)Nc1ccc2nc(NC(=O)c3ccco3)sc2c1	174%	-17%	-7%	?	25*	36*
COc1cc(/C=C/C(=O)N2CCN(c3ccccn3)CC2)cc(OC)c1OC	?	9%	-5%	?	-1	-8
CCCOc1ccc(-c2c(C(=O)N/N=C(\C)c3ccncc3)nnn2-c2nonc2N)cc1	?	-2%	29%	9.3µM*	-11	-9
Cc1cccc(C(=O)NNC(=S)NC(=O)c2cccs2)c1	-4%	-7%	-119%	12µM*	1	-3
CN(C)c1ccccc1C(=O)N1CCC(n2nccc2NC(=O)C2CC2)CC1	?	-3%	-13%	-14%	-6	-2
NC(=O)c1sc2nccc(Nc3ccccc3)c2c1N	?	-7%	7%	-7%	15*	49
CCOc1ccc(/C(O)=C2/C(=O)C(=O)N(CCOCCO)C2c2ccc(F)cc2)cc1 (stereo not drawn)	24%	-1%	-10%	74%	-3	-3
COc1ccc(N2CCN(C(=O)CSc3ccc(C)cc3)CC2)cc1	2%	1%	2%	?	-5	-17
SMILES	Pf growth 48h	SARS PLP yeast	NS1 function inh	Pf growth 96h	Cycloheximide cs	Shiga toxin inh
CCN(CC)CCCNC(=S)N1CCN(c2nc(-c3ccc(F)cc3)cs2)CC1	9.3µM*	-1%	17%	-20%	-12	nt
O=S(=O)(NCCN1CCOCC1)c1cc(Cl)c(Cl)cc1Cl	-1%	0%	-10%	13µM*	0	-14
CCC(CC)C(=O)Nc1ccccc1-n1cccc1	38%	2%	5%	210%	-3	2
C/C(=N\NC(=O)c1ccccc1)C1C2C=CC(C2)C1(C)C (stereo not drawn)	49%	-1%	2%	?	48*	91*
CCOc1ccc(C(=O)OCC(=O)N2CCCC2)cc1	58%	-1%	-5%	27%	27*	59*
O=C(COC(=O)c1ccco1)Nc1nc2ccccc2s1	24%	-7%	-36%	-2%	21*	32
C/C(=N\Nc1ncc(Cl)cc1Cl)c1ccccn1	-27%	23%	nt	?	43*	119*
Cc1sc(NC(=O)c2ccc(Br)s2)c(C(N)=O)c1C	214%	-5%	-9%	nt	51*	69*
O=C(NC1CCCCC1)c1ccc(-n2cnnn2)cc1	15%	-2%	-1%	25%	-3	-7
Cc1cccc(-n2cc(CNCCc3nc(C)cc(C)n3)c(-c3cccc(F)c3)n2)c1	?	-2%	1%	-14%	3	-7
COc1ccc(CNC(=O)CN(Cc2ccccc2F)C(=O)c2csnn2)cc1	-2%	-1%	-3%	-18%	-1	12
CC(C)(CC(=O)N1CCN(c2ccc(Cl)cc2)CC1)CC1=NS(=O)(=O)c2ccccc2N1	9.3µM*	7%	-42%	102%	-2	-3
COc1ncnc2sc(-c3ccccc3)cc12	179%	16%	-67%	17%	66*	82
N#Cc1c(C#N)c(-c2ccccc2)n(-c2ccc(C(=O)O)cc2)c1N	-5%	3%	12%	?	-3	2
CC(=O)c1ccc(NC(=O)CSc2nnc(NC(=O)CN3CCOCC3)s2)cc1	17%	0%	-2%	45%	18	62*
CC(C)(C)c1ccc(C(=O)CSc2n[nH]c(=O)[nH]c2=O)cc1	nt	11%	-6%	-27%	-1	3
COc1cc(NC(=S)NC(=O)c2cc(C)cc(C)c2)ccc1NC(=O)c1cccs1	?	-10%	26%	2.9µM*	7	3
Cc1cccc(C(=O)N=C2SC3CS(=O)(=O)CC3N2c2ccccc2)c1 (stereo not drawn)	4%	3%	nt	6%	nt	nt
Cc1ccc(S(=O)(=O)N2CCOCC2)cc1NC(=O)COC(=O)CNC(=O)c1ccc(Cl)cc1Cl	24%	nt	-3%	8%	-1	-12
CCOC(=O)C1CCN(Cc2ccc(OCc3ccccc3)c(OC)c2)CC1	4%	26%	-10%	?	9	-1
CCOc1ccc(S(=O)(=O)N(CC)CC(=O)NCc2ccncc2)cc1	-12%	0%	19%	-25%	1	-9
COc1ccccc1OCC(=O)NCC1CCCN(C(=O)c2ccccc2C(C)=O)C1 (stereo not drawn)	6%	3%	-4%	17µM*	-1	5
O=C(Nc1ccncc1)Nc1cccc(Cl)c1	1.5µM*	-2%	-12%	-2%	16*	20
CCOC(=O)C1CCN(C(=O)CCCn2nc(C)c3c(C)n(-c4ccc(C)cc4)nc3c2=O)CC1	?	4%	14%	?	-2	-6
